Assay results published in PubChem BioAssay AID1159580 (chemical genetic matrix, 2015).
Where “and” joins values, the source holds several entries; their conditions need not be identical. Equal entries are not always repeated. Hit rate of the full screen: of about 5,500 compounds, about 2,000 (36%) were called active. Another 18% or so got no clear call; they are omitted. Rule as the data show it: active = normalized growth mostly below about 0.91 (no sharp cut-off); inconclusive = no clear call, values can overlap the other calls; inactive = mostly above about 0.92. Some of the results follow.

Assay: chemical genetic growth profiling, strain panel (AID 1159580);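 also: tested at 20 µM; growth read once vehicle control cultures reached saturation at 30 °C; 1 = growth at the plate median or of vehicle wells; lower values mean less growth of the strain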
Settings: S. cerevisiae deletion strains, growth OD

Measured: normalized growth

CCCn1c(=O)c2[nH]c(C3CCCC3)nc2n(CCC)c1=O
inactive: locus YAL013W, strain DEP1, stronger effect = lower value 0.992 | locus YAL021C, strain ccr4, stronger effect = lower value 1.01 | locus YAL026C, strain drs2, stronger effect = lower value 0.984 | locus YAL030W, strain snc1, stronger effect = lower value 0.973 | locus YAL040C, strain CLN3, stronger effect = lower value 0.995 | locus YBL061C, strain skt5, stronger effect = lower value 0.989 | locus YBR009C, strain hhf1, stronger effect = lower value 0.969 | locus YBR021W, strain FUR4, stronger effect = lower value 1.01 | locus YBR023C, strain chs3, stronger effect = lower value 0.986 | locus YBR171W, strain sec66, stronger effect = lower value 0.976 | locus YBR229C, strain ROT2, stronger effect = lower value 0.992 | locus YBR231C, strain swc5, stronger effect = lower value 0.984 | locus YBR279W, strain paf1, stronger effect = lower value 1 | locus YCL011C, strain gbp2, stronger effect = lower value 0.986 | locus YCL016C, strain dcc1, stronger effect = lower value 0.98 | locus YCL029C, strain bik1, stronger effect = lower value 0.959 | locus YCL061C, strain MRC1 (second series), stronger effect = lower value 0.999 | locus YCL061C, strain MRC1, stronger effect = lower value 0.977 | locus YCL069W, strain vba3, stronger effect = lower value 0.98 | locus YCR088W, strain abp1, stronger effect = lower value 0.983 | locus YDL005C, strain med2, stronger effect = lower value 0.992 | locus YDL035C, strain GPR1, stronger effect = lower value 0.981 | locus YDL040C, strain nat1, stronger effect = lower value 0.984 | locus YDL074C, strain BRE1, stronger effect = lower value 0.973 | locus YDL101C, strain DUN1, stronger effect = lower value 0.992 | locus YDL134C, strain PPH21, stronger effect = lower value 0.993 | locus YDL185W, strain tfp1, stronger effect = lower value 0.926 | locus YDL192W, strain arf1, stronger effect = lower value 0.977 | locus YDR001C, strain nth1, stronger effect = lower value 0.986 | locus YDR069C, strain doa4, stronger effect = lower value 0.976 | locus YDR101C, strain arx1, stronger effect = lower value 0.976 | locus YDR137W, strain rgp1, stronger effect = lower value 0.954 | locus YDR150W, strain NUM1, stronger effect = lower value 0.968 | locus YDR159W, strain sac3, stronger effect = lower value 0.968 | locus YDR162C, strain NBP2, stronger effect = lower value 0.998 | locus YDR195W, strain ref2 0.947 | locus YDR297W, strain sur2, stronger effect = lower value 0.99 | locus YDR318W, strain mcm21, stronger effect = lower value 0.964 | locus YDR334W, strain swr1, stronger effect = lower value 0.988 | locus YDR335W, strain msn5, stronger effect = lower value 0.987 | locus YDR363W, strain ESC2, stronger effect = lower value 1.01 | locus YDR388W, stronger effect = lower value 0.96 | locus YDR392W, strain spt3, stronger effect = lower value 0.839 | locus YDR502C, strain sam2, stronger effect = lower value 0.98 | locus YEL003W, strain gim4, stronger effect = lower value 0.985 | locus YEL037C, strain rad23, stronger effect = lower value 0.991 | locus YEL061C, strain CIN8 (second series), stronger effect = lower value 0.987 | locus YEL061C, strain CIN8, stronger effect = lower value 0.994 | locus YER002W, strain NOP16, stronger effect = lower value 1.01 | locus YER015W, strain faa2, stronger effect = lower value 1 | locus YER016W, strain bim1, stronger effect = lower value 0.98 | locus YER110C, stronger effect = lower value 0.949 | locus YER111C, strain swi4, stronger effect = lower value 0.993 | locus YER155C, strain BEM2 (second series), stronger effect = lower value 0.921 | locus YER155C, strain BEM2, stronger effect = lower value 0.995 | locus YER167W, strain BCK2, stronger effect = lower value 0.971 | locus YFR010W, strain ubp6, stronger effect = lower value 0.992 | locus YGL078C, strain dbp3, stronger effect = lower value 0.967 | locus YGL086W, strain mad1, stronger effect = lower value 0.98 | locus YGL167C, strain pmr1, stronger effect = lower value 0.982 | locus YGL173C, strain kem1, stronger effect = lower value 0.983 | locus YGL227W, strain vid30, stronger effect = lower value 0.98 | locus YGL240W, strain doc1, stronger effect = lower value 0.989 | locus YGL248W, strain PDE1, stronger effect = lower value 0.995 | locus YGL253W, strain hxk2, stronger effect = lower value 0.992 | locus YGR078C, strain PAC10, stronger effect = lower value 0.985 and 0.986 | locus YGR135W, strain pre9, stronger effect = lower value 1 | locus YGR229C, strain SMI1, stronger effect = lower value 0.996 and 0.953 | locus YGR252W, strain gcn5, stronger effect = lower value 0.926 | locus YHR013C, strain ard1, stronger effect = lower value 0.928 | locus YHR027C, strain rpn1, stronger effect = lower value 0.988 | locus YHR030C, strain SLT2, stronger effect = lower value 0.984 | locus YHR079C, strain IRE1 (second series), stronger effect = lower value 0.975 | locus YHR094C, strain hxt1, stronger effect = lower value 0.963 | locus YHR129C, strain ARP1, stronger effect = lower value 0.985 | locus YHR142W, strain chs7, stronger effect = lower value 0.988 | locus YHR200W, strain rpn10, stronger effect = lower value 0.963 | locus YIL066C, strain RNR3, stronger effect = lower value 0.972 | locus YIL073C, strain SPO22, stronger effect = lower value 0.914 | locus YIL125W, strain kgd1, stronger effect = lower value 0.985 | locus YIR030C, strain dcg1, stronger effect = lower value 0.977 | locus YJL092W, strain hpr5, stronger effect = lower value 1 | locus YJL095W, strain BCK1 (second series), stronger effect = lower value 0.981 | locus YJL095W, strain BCK1, stronger effect = lower value 0.996 | locus YJL115W, strain asf1, stronger effect = lower value 0.994 | locus YJL129C, strain trk1, stronger effect = lower value 0.943 | locus YJL134W, strain LCB3, stronger effect = lower value 0.979 | locus YJL154C, strain vps35, stronger effect = lower value 0.979 | locus YJL164C, strain tpk1, stronger effect = lower value 0.988 | locus YJL166W, strain qcr8, stronger effect = lower value 0.988 | locus YJL168C, strain set2, stronger effect = lower value 0.971 | locus YJL187C, strain SWE1 (second series), stronger effect = lower value 0.982 | locus YJL187C, strain SWE1, stronger effect = lower value 0.995
